# Reference: PubChem BioAssay (EPA / NIEHS)
# Results filed as inconclusive are left out. The source made the active and inactive calls. How the source made its calls: active means hit-call score of the fitted dose curve at least 0.9, where 1 is the maximum; inconclusive means response in the unintended direction; inactive means score below 0.9.
# Tests used:
# [1] = target: human Protein Tyrosine Phosphatase Non-receptor Type 9 (PTPN9), PTPN9 (gene 5780) (UniProt P43378); assay: NVS_ENZ_hPTPN9: NovaScreen (NVS) Enzymatic Assay for human Protein Tyrosine Phosphatase Non-receptor Type 9 (PTPN9) (AID 2283209)
# In short: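 Sf9-expressed enzyme in a cell-free assay, fluorescence read 1.33 h after dosing with mobility-shift separation of substrate and product. Tested at 25 uM in duplicate, then up to 50 uM; signal loss versus DMSO.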
# [2] = target: human Protein Tyrosine Phosphatase Non-receptor Type 6 (PTPN6), PTPN6 (gene 5777) (UniProt P29350); assay: NVS_ENZ_hPTPN6: NovaScreen (NVS) Enzymatic Assay for human Protein Tyrosine Phosphatase Non-receptor Type 6 (PTPN6) (AID 2283210)
# In short: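 Cell-free assay with recombinant PTPN6 expressed in SF9 cells, fluorescent substrate, product separated from substrate by electrophoretic mobility shift; read 1.33 hours after dosing. Primary screen in duplicate at 25 uM, actives retested in concentration series; DMSO baseline.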
# [3] = target: human Protein Tyrosine Phosphatase Non-receptor Type 1 (PTPN1), PTPN1 (gene 5770) (UniProt P18031); assay: NVS_ENZ_hPTPN1: NovaScreen (NVS) Enzymatic Assay for human Protein Tyrosine Phosphatase Non-receptor Type 1 (PTPN1) (AID 2283201)
# In short: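 Cell-free fluorogenic-substrate activity assay on recombinant enzyme, read 1.33 h after dosing by fluorescence and electrophoretic mobility shift; loss of signal vs DMSO baseline. Primary screen in duplicate at 25 uM, hits then run in concentration-response up to 50 uM.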
# [4] = target: Tyrosine-protein phosphatase non-receptor type 11 (Homo sapiens) (UniProt Q06124); assay: NVS_ENZ_hPTPN11: NovaScreen (NVS) Enzymatic Assay for human Protein Tyrosine Phosphatase Non-receptor Type 11 (PTPN11) (AID 2283202)
# In short: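 Recombinant human PTPN11 activity on a fluorescent substrate, with substrate/product separated by electrophoretic mobility shift; read 0.5 h after dosing, loss of signal vs DMSO. Duplicate 25 uM screen, then concentration-response up to 50 uM.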
# [5] = target: Tyrosine-protein phosphatase non-receptor type 12 (Homo sapiens) (UniProt Q05209); assay: NVS_ENZ_hPTPN12: NovaScreen (NVS) Enzymatic Assay for human Protein Tyrosine Phosphatase Non-receptor Type 12 (PTPN12) (AID 2283204)
# In short: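 Single-concentration duplicates (25 uM) preceded singleton concentration-response up to 50 uM for chemicals passing threshold. Cell-free recombinant PTPN12 activity was read 1.33 h after dosing via fluorescence after mobility-shift separation; loss of signal versus DMSO.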
# [6] = target: Tyrosine-protein phosphatase non-receptor type 13 (Homo sapiens) (UniProt Q12923); assay: NVS_ENZ_hPTPN13: NovaScreen (NVS) Enzymatic Assay for human Protein Tyrosine Phosphatase Non-receptor Type 13 (PTPN13) (AID 2283205)
# In short: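 Cell-free assay of recombinant human PTPN13 with a fluorescent substrate, product separated by electrophoretic mobility shift and read 0.5 h after dosing. Primary screen at 25 uM in duplicate, then concentration-response up to 50 uM. Loss of signal fitted against DMSO.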
# [7] = target: Tyrosine-protein phosphatase non-receptor type 14 (Homo sapiens) (UniProt Q15678); assay: NVS_ENZ_hPTPN14: NovaScreen (NVS) Enzymatic Assay for human Protein Tyrosine Phosphatase Non-receptor Type 14 (PTPN14) (AID 2283206)
# In short: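 Cell-free recombinant human PTPN14 with fluorescent substrate, read 0.5 h after dosing by fluorescence and electrophoretic mobility shift separating substrate from product. Primary screen at 25 uM in duplicate; hits run to 50 uM maximum; loss of signal versus DMSO.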
# [8] = target: human Protein Tyrosine Phosphatase Non-receptor Type 4 (PTPN4), PTPN4 (gene 5775) (UniProt P29074); assay: NVS_ENZ_hPTPN4: NovaScreen (NVS) Enzymatic Assay for human Protein Tyrosine Phosphatase Non-receptor Type 4 (PTPN4) (AID 2283208)
# In short: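 Cell-free assay of PTPN4 expressed in Sf9 cells, using a fluorescent substrate with product separated by mobility shift; read 1.33 h after dosing. Single-point screen at 25 uM, then concentration-response up to 50 uM. Loss of signal relative to DMSO.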
# [9] = target: human Rho Associated Coiled-coil Containing Protein Kinase 1 (ROCK1), ROCK1 (gene 6093) (UniProt Q13464); assay: NVS_ENZ_hROCK1: NovaScreen (NVS) Enzymatic Assay for human Rho Associated Coiled-coil Containing Protein Kinase 1 (ROCK1) (AID 2283214)
# In short: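 Cell-free recombinant human ROCK1 activity assay; fluorescent substrate and product separated by electrophoretic mobility shift, read 1 h after dosing. Screened in duplicate at 25 uM; loss of signal versus DMSO baseline scored as inhibition.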
# [10] = target: human Protein Tyrosine Phosphatase Receptor Type M (PTPRM), PTPRM (gene 5797) (UniProt P28827); assay: NVS_ENZ_hPTPRM: NovaScreen (NVS) Enzymatic Assay for human Protein Tyrosine Phosphatase Receptor Type M (PTPRM) (AID 2283215)
# In short: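 Cell-free recombinant PTPRM with fluorogenic substrate; product separated from substrate by electrophoretic mobility shift and read by fluorescence, 1.33 h after dosing. Primary screen single concentration (25 uM) in duplicate; actives retested in concentration series; loss of signal versus DMSO.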
# [11] = target: human SRC Proto-Oncogene, Non-receptor Tyrosine Kinase (SRC), SRC (gene 6714) (UniProt P12931); assay: NVS_ENZ_hSRC: NovaScreen (NVS) Enzymatic Assay for human SRC Proto-Oncogene, Non-receptor Tyrosine Kinase (SRC) (AID 2283223)
# In short: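 Cell-free kinase activity assay with fluorescent substrate, product separated by electrophoretic mobility shift, read 1 h after dosing. Duplicate single point at 25 uM, then concentration-response up to 50 uM; loss of signal versus DMSO.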
# [12] = target: human Tropomyosin Receptor Kinase A (TRKA), NTRK1 (gene 4914) (UniProt P04629); assay: NVS_ENZ_hTrkA: NovaScreen (NVS) Enzymatic Assay for human Tropomyosin Receptor Kinase A (TRKA) (AID 2283224)
# In short: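 Recombinant human TrkA activity read after 1 h by fluorescence with electrophoretic mobility shift separating substrate and product. Primary screen in duplicate at 25 uM; actives were rerun in concentration-response up to 50 uM. Loss of signal versus DMSO.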
# [13] = target: rabbit Imidazoline 2 Central (I2C), CKB (gene 100009085) (UniProt P00567); assay: NVS_ENZ_rabI2C: NovaScreen (NVS) Enzymatic Assay for rabbit Imidazoline 2 Central (I2C) (AID 2283228)
# In short: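 Rabbit brain membranes, cell-free; readout by filter-based scintillation counting 1.5 hours after dosing, loss of signal vs DMSO. Initial duplicate test at 25 uM, then concentration-response with 50 uM top concentration.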
# [14] = target: human Protein Tyrosine Phosphatase Receptor Type B (PTPRB), PTPRB (gene 5787) (UniProt P23467); assay: NVS_ENZ_hPTPRB: NovaScreen (NVS) Enzymatic Assay for human Protein Tyrosine Phosphatase Receptor Type B (PTPRB) (AID 2283211)
# In short: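 Recombinant human PTPRB with a fluorescent substrate, product separated by electrophoretic mobility shift; read 1 h after dosing. Primary screen in duplicate at 25 uM; actives then retested in concentration series; loss of signal versus DMSO.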
# [15] = target: human Sirtuin 2 (SIRT2), SIRT2 (gene 22933) (UniProt Q8IXJ6); assay: NVS_ENZ_hSIRT2: NovaScreen (NVS) Enzymatic Assay for human Sirtuin 2 (SIRT2) (AID 2283217)
# In short: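 Cell-free recombinant human SIRT2, fluorescent substrate with product separated by electrophoretic mobility shift, 1 hr. Screened in duplicate at 25 uM; hits rerun singly in concentration-response up to 50 uM, relative to DMSO.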
# [16] = target: human Sirtuin 3 (SIRT3), SIRT3 (gene 23410) (UniProt Q9NTG7); assay: NVS_ENZ_hSIRT3: NovaScreen (NVS) Enzymatic Assay for human Sirtuin 3 (SIRT3) (AID 2283222)
# In short: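 Cell-free enzyme assay with recombinant protein and fluorescent substrate, product separated by electrophoretic mobility shift; read 1 hour after dosing. Screened in duplicate at 25 uM, then singleton concentration-response up to 50 uM; loss of signal versus DMSO.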
# [17] = target: human Protein Phosphatase, Mg2+/Mn2+ Dependent 1A (PPM1A), PPM1A (gene 5494) (UniProt P35813); assay: NVS_ENZ_hPPM1A: NovaScreen (NVS) Enzymatic Assay for human Protein Phosphatase, Mg2+/Mn2+ Dependent 1A (PPM1A) (AID 2283198)
# In short: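 Cell-free recombinant PPM1A phosphatase assay with fluorescent substrate, read 1 h after dosing by electrophoretic mobility shift. Chemicals screened in duplicate at 25 uM, then in concentration-response up to 50 uM; loss of activity versus DMSO.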
# [18] = target: Serine/threonine-protein phosphatase PP1-alpha catalytic subunit (Homo sapiens) (UniProt P62136); assay: NVS_ENZ_hPPP1CA: NovaScreen (NVS) Enzymatic Assay for human Protein Phosphatase 1 Aatalytic subunit Alpha (PPP1CA) (AID 2283200)
# In short: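 Recombinant enzyme activity read by fluorescence with electrophoretic mobility shift separating substrate from product, 1.33 h after dosing; loss of signal vs DMSO baseline. Primary screen in duplicate at 25 uM; actives retested in concentration-response up to 50 uM.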
# [19] = target: human Protein Tyrosine Phosphatase Receptor Type F (PTPRF), PTPRF (gene 5792) (UniProt P10586); assay: NVS_ENZ_hPTPRF: NovaScreen (NVS) Enzymatic Assay for human Protein Tyrosine Phosphatase Receptor Type F (PTPRF) (AID 2283213)
# In short: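 Cell-free fluorescence enzyme assay with recombinant protein and substrate; product separated by electrophoretic mobility shift. Read 1 h after dosing, single 25 uM duplicate screen, then concentration-response up to 50 uM; loss of signal vs DMSO.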
# Sequence of Tyrosine-protein phosphatase non-receptor type 13 (Homo sapiens) (Q12923 whole entry, looked up): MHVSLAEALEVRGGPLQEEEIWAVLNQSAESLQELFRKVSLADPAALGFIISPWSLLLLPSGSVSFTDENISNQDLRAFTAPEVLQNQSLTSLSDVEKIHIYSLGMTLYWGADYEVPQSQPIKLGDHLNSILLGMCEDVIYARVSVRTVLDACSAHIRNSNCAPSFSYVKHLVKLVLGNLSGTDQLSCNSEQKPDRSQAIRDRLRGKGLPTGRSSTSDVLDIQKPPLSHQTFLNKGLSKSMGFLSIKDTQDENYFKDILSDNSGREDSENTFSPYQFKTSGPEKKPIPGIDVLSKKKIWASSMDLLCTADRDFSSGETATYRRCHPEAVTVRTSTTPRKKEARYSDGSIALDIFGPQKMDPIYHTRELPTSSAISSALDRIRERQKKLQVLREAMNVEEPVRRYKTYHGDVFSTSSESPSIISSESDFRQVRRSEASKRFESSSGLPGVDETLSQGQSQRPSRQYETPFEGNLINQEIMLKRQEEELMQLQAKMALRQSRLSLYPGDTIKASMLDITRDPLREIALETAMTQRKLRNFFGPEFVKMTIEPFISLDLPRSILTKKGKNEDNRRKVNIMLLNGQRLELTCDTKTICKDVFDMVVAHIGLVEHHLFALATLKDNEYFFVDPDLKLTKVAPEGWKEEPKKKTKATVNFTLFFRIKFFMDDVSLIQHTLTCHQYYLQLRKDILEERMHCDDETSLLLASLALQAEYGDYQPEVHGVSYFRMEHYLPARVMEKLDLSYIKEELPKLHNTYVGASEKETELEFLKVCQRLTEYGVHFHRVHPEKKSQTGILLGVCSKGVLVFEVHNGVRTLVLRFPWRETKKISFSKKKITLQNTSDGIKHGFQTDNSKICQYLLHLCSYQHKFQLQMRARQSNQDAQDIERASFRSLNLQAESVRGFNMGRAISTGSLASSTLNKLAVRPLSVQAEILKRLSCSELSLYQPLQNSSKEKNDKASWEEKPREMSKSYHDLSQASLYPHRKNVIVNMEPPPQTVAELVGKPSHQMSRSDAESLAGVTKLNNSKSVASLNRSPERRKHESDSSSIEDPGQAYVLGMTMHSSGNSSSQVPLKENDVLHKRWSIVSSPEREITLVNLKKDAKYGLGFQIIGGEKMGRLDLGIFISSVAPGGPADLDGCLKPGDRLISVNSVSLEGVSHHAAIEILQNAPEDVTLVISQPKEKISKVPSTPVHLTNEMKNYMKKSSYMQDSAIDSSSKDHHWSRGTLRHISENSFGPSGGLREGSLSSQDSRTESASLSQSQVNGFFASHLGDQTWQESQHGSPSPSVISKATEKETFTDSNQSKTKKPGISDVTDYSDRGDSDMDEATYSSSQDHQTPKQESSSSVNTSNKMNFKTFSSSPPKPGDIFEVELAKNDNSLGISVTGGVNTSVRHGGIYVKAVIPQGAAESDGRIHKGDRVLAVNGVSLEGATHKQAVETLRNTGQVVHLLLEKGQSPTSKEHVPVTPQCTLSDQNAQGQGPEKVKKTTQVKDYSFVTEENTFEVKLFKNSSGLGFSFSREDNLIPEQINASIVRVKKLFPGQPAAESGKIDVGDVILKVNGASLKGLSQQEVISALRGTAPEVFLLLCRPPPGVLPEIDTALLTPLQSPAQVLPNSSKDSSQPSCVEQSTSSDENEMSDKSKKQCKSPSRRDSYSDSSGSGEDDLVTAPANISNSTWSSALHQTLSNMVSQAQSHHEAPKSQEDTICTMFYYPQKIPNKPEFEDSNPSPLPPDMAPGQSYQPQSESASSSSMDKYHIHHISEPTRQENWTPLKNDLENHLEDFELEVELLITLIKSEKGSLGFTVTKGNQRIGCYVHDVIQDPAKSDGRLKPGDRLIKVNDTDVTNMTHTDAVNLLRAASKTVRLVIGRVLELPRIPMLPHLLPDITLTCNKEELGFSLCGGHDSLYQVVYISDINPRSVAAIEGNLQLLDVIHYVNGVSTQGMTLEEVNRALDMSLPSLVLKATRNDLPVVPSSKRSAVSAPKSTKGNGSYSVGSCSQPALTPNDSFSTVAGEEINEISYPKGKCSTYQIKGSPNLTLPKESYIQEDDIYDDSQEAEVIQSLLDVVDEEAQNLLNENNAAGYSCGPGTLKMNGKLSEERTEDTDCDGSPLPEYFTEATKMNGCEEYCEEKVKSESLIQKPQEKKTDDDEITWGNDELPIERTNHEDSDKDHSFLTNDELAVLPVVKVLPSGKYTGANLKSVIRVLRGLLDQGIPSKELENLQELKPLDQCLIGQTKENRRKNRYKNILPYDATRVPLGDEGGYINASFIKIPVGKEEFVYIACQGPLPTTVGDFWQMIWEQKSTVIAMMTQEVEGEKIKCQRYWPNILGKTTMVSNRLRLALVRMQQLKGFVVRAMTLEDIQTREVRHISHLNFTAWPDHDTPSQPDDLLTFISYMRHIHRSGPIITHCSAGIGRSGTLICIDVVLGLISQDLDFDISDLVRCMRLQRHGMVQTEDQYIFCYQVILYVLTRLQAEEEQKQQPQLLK
# Sequence of human Protein Tyrosine Phosphatase Non-receptor Type 9 (PTPN9), PTPN9 (gene 5780) (P43378 whole entry, looked up): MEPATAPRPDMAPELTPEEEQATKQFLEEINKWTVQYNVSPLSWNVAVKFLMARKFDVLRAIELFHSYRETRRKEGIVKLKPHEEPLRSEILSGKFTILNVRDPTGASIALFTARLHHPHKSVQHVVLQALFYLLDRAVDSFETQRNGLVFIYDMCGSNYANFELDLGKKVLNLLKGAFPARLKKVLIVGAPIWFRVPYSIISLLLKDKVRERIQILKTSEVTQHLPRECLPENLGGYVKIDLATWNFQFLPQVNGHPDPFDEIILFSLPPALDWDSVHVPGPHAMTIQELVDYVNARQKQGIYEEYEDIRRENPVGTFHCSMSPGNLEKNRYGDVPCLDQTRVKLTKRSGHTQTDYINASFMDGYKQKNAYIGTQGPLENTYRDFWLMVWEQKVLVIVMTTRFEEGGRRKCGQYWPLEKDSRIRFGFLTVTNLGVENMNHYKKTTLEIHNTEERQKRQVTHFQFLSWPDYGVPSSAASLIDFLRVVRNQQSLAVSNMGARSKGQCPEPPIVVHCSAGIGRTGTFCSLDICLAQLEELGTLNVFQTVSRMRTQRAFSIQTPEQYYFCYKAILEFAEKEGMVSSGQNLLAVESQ
# Sequence of Tyrosine-protein phosphatase non-receptor type 12 (Homo sapiens) (Q05209 whole entry, looked up): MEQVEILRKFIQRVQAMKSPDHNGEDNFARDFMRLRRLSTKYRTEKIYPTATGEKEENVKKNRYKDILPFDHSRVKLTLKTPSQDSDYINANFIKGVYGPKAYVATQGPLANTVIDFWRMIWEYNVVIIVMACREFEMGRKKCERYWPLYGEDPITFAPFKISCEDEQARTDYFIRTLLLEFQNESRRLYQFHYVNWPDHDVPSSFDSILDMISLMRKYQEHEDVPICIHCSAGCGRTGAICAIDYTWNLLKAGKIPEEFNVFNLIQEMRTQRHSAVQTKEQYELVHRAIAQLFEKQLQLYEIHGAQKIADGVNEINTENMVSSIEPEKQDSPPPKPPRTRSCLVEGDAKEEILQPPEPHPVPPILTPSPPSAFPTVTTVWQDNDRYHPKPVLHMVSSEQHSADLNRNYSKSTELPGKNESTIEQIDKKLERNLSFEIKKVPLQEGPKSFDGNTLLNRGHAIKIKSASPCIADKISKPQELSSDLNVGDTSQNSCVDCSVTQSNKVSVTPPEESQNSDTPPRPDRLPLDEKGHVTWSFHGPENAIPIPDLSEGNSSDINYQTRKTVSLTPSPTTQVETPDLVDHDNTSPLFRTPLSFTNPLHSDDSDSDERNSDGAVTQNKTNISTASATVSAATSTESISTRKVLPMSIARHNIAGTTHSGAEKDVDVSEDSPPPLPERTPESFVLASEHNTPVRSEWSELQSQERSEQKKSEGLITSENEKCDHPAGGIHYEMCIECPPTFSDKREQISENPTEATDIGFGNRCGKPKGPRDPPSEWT
# Sequence of human Tropomyosin Receptor Kinase A (TRKA), NTRK1 (gene 4914) (P04629 whole entry, looked up): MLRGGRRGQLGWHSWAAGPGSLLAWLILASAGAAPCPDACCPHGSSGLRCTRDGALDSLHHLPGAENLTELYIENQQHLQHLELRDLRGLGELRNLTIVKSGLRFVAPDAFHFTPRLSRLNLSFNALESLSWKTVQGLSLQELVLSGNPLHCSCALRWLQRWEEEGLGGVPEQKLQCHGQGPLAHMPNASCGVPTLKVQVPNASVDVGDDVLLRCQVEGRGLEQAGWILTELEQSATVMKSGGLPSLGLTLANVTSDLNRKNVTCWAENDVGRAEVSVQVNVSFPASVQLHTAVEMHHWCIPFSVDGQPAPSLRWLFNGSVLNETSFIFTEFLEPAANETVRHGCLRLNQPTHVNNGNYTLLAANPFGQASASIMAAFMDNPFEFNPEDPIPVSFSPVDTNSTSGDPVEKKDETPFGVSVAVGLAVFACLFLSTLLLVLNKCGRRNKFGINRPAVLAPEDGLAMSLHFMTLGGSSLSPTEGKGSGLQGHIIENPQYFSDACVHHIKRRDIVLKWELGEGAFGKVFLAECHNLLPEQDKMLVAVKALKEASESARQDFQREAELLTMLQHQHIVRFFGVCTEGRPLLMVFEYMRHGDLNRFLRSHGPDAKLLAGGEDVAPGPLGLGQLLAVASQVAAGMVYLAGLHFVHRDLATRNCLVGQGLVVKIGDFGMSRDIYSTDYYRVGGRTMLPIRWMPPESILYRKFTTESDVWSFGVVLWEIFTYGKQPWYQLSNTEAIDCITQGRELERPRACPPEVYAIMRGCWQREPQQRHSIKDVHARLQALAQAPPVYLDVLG
# Sequence of human Sirtuin 3 (SIRT3), SIRT3 (gene 23410) (Q9NTG7 whole entry, looked up): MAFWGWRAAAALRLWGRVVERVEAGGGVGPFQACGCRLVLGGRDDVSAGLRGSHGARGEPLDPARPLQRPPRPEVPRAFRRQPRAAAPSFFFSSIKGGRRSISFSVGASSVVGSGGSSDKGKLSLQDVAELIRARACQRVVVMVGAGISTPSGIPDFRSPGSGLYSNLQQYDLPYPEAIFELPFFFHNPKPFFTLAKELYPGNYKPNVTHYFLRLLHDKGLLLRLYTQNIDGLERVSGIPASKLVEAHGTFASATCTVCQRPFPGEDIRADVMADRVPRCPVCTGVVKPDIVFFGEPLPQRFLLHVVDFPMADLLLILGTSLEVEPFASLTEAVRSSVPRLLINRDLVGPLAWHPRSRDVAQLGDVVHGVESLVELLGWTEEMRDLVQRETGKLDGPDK
compound,measurement,setting,value
OC[C@H]1O[C@@H]2O[C@H]3[C@H](O)[C@@H](O)[C@@H](O[C@H]4[C@H](O)[C@@H](O)[C@@H](O[C@H]5[C@H](O)[C@@H](O)[C@@H](O[C@H]6[C@H](O)[C@@H](O)[C@@H](O[C@H]7[C@H](O)[C@@H](O)[C@@H](O[C@H]1[C@H](O)[C@H]2O)O[C@@H]7CO)O[C@@H]6CO)O[C@@H]5CO)O[C@@H]4CO)O[C@@H]3CO,outcome,[1],inactive
same,outcome,[2],inactive
O=c1[nH]cnc2c1ncn2[C@H]1CC[C@@H](CO)O1,outcome,[3],inactive
same,outcome,[4],inactive
same,outcome,[5],inactive
same,outcome,[6],inactive
same,outcome,[7],inactive
same,outcome,[8],inactive
same,outcome,[9],inactive
same,outcome,[10],inactive
same,outcome,[11],inactive
same,outcome,[12],inactive
O=C1CN(N=Cc2ccc([N+](=O)[O-])o2)C(=O)N1,outcome,[4],inactive
CCCCC(CC)C(=O)OCCOCCOCCOC(=O)C(CC)CCCC (stereo not drawn),outcome,[1],inactive
same,outcome,[13],inactive
C=CN1CCCC1=O,outcome,[2],inactive
CCCCCCCCCC,outcome,[5],inactive
CCCC(CCC)C(=O)O,outcome,[3],inactive
same,outcome,[4],inactive
same,outcome,[6],inactive
same,outcome,[7],inactive
same,outcome,[1],inactive
same,outcome,[14],inactive
same,outcome,[9],inactive
same,outcome,[15],inactive
same,outcome,[16],inactive
same,outcome,[11],inactive
same,outcome,[12],inactive
C[C@@H](Oc1ccc(CNC(=O)c2cccnc2Oc2ccc3c(c2)OCO3)c(F)c1)C(=O)O,outcome,[17],inactive
COc1cc2c(c(OC)c1OC)-c1ccc(OC)c(=O)cc1[C@@H](NC(C)=O)CC2,outcome,[17],inactive
CC(C)CCCCCCOC(=O)C1CCCCC1C(=O)OCCCCCCC(C)C (stereo not drawn),outcome,[18],inactive
O=C(O)c1ccc2c(c1)nc(C(=O)NC1CCN(C3CC3)CC1)n2Cc1cc(-c2ccc(Cl)s2)on1,AC50,[6],257 nM (active)
same,outcome,[1],inactive
same,outcome,[19],inactive
same,outcome,[10],inactive
same,outcome,[15],inactive
same,outcome,[11],inactive
CC[C@H](C)C(=O)O[C@H]1C[C@H](O)C=C2C=C[C@H](C)[C@H](CC[C@@H](O)C[C@@H](O)CC(=O)O)[C@H]21,outcome,[5],inactive
COCc1nnc(-c2ccc[n+]([O-])c2)n1-c1c(Cl)c(Cl)cc2[nH]c(=O)c(=O)[nH]c12,outcome,[15],inactive
Cn1cc[nH]c1=S,outcome,[16],inactive
CC(C)c1nnc2ccc(-c3ocnc3-c3cc(F)ccc3F)cn12,outcome,[16],inactive
Cn1c(=O)c2[nH]cnc2n(C)c1=O,outcome,[11],inactive
CCN(CC)C(=S)SSC(=S)N(CC)CC,outcome,[12],inactive
